Screening data as filed in PubChem.
HT1080 IDH1KD tx: toxicity to HT-1080 IDH1 knockdown cells (counter line). HT-1080 IDH1 knockdown viability, ATP luminescence, 48 h. Potency, µM (doses to about 46.1 µM), inactives show at the top dose activity, negative = toxicity, usual class: cytotoxic. 360,000 compounds, 2% hits. AID 686971;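 note: 0% = DMSO wells and -100% = cell-free medium wells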
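Viability of IDH1-knockdown HT-1080 fibrosarcoma cells was assessed by CellTiter-Glo after 48 h at 37 °C with titrated compound; concentration-effect curves were classified by fit quality and response size.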
KB-3-1 cytotox: kills parental KB-3-1 adenocarcinoma cells. KB-3-1 viability, CellTiter-Glo ATP luminescence, 72 h. Potency, µM (doses to about 46.1 µM), actives largely listed as cytotoxic. 400,000 compounds, 1.4% hits. AID 1347075; note: % is set by controls: 0 for no effect and ±100 for the full control effect; nearly all actives have a fitted effect of over 60% in size
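Screening of KB-3-1 cells (DMEM, 10% FBS, phenol-red free) ran from lowest to highest compound concentration; after 72 h at 37 °C viability was read luminescently and curves fitted.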
MCF10A rerep: induces DNA re-replication in MCF 10a normal breast cells. MCF 10A DNA re-replication, Hoechst nuclear intensity, 48 h. Potency, µM (highest dose often 46.1 µM), without a hit: at the highest dose activity, positive = re-replication, usual class: activators. 350,000 compounds, 2.9% hits. AID 624296; note: % of control where 0% means no effect; nearly all actives have a fitted effect of over 50% in size
HT1080NT lethal: kills 2HG-producing HT-1080-NT fibrosarcoma cells; HT-1080-NT fibrosarcoma viability, CellTiter-Glo ATP luminescence, 48 h; Potency, µM (titrated, usually from 46.1 µM), for inactives: at the highest dose activity, negative = less viability, most hits filed as cytotoxic; 360,000 compounds, 1.6% hits; AID 686970;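 note: NT is the 2HG producing partner of a matched IDH1 knockdown line; 0% = DMSO-treated cells and -100% = media-only wells without cells; nearly all actives have a fitted effect of over 55% in size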
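A 48-hour cytotoxicity screen used HT-1080-NT cells plated 2 hours before compound delivery. ATP-based CellTiter-Glo luminescence measured viability, normalized to DMSO and no-cell controls.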
SW480 rereplic: induces DNA re-replication in SW480 colon adenocarcinoma cells. SW480 DNA re-replication, Hoechst DNA content imaging, 48 h. AID 624297. Potency, µM (series often up to 46.1 µM), for the others: at the top dose re-replication activation, most hits filed as activators. 340,000 compounds, 1.8% hits; note: % of control where 0% means no effect; nearly all actives have a fitted effect of over 55% in size
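Readout is total intensity of Hoechst-stained nuclei, excited at 405 nm and collected at 500-530 nm. Compound treatment lasted 48 hr at 37 C in 5% CO2 before staining.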
KB-V1 cytotox: KB-V1 MDR subline cytotoxicity; 400,000 compounds, 3.4% hits; Potency, µM (top dose mostly 46.1 µM), actives largely listed as cytotoxic; KB-V1 MDR cells viability, CellTiter-Glo, 72 h; note: % is set by controls: 0 for no effect and ±100 for the full control effect; nearly all actives have a fitted effect of over 60% in size
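Cells of the MDR subline KB-V1 are plated, dosed with compound at multiple concentrations, and incubated 72 h at 37 degrees C; CellTiter-Glo is then added and luminescence read after 10 min.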
* marks the source's active call; other numbers are inactive results; i = inactive; u = inconclusive; x = no result given; [ ] = dose if it differs, or a comment. A selection: hits, their analogues and other compounds. The true share with any hit is near 7.9%. Calls come from the whole dose curve; as a rule, active = well fitted curve in the direction sought with a large enough effect; inconclusive = small, poorly fitted or top-dose-only effect, or another doubt; inactive = no such curve, though single readings can be large; an effect the other way counts as inactive or inconclusive. Potency is the fitted concentration of half-maximal effect.

SMILES	HT1080 IDH1KD tx	KB-3-1 cytotox	MCF10A rerep	HT1080NT lethal	SW480 rereplic	KB-V1 cytotox
COCCCNC(=S)N1CCN(c2nc3ccccc3s2)CC1	0%	u	3%	21%	0%	15µM*
Fc1ccc(CNCc2ccccc2C(F)(F)F)cc1	4%	i	-1%	2%	18µM*	i
COc1cc(NC(=O)CCCNC(=O)c2ccc(Cl)cc2)cc(OC)c1OC	0%	i	-12%	3%	0%	i
Cc1ccc(S(=O)(=O)/N=C2\C(=O)c3ccccc3C([O-])=C2n2cc[n+](CCC(C)C)c2)cc1	10µM*	i	-5%	u	2%	u
CCCCCC(=O)Nc1nc(C)c(-c2csc(Nc3ccccc3OC)n2)s1	-11%	i	u	-7%	-10%	i
COc1ccc(NC(=O)C2Cc3c(-c4cccc(C(C)=O)c4)ccnc3O2)cc1 (configuration not stated)	1.8µM*	4.1µM*	x	u	x	u
COc1ccccc1NS(=O)(=O)c1cccc(C(=O)N2CCCC2)c1	9%	i	-11%	3%	-3%	u
COc1ccc(S(=O)(=O)N2CCN(Cc3cc4c(cc3Br)OCCO4)CC2)cc1	-4%	i	24%	-4%	-1%	15µM*
N#Cc1ccc(CN2CCN(CC(=O)NCCc3ccc(Cl)cc3Cl)CC2)cc1	u	i	u	u	u	18µM*
O=C(N/N=C/c1ccc2c(c1)OCO2)c1cccc2ccccc12	u	u	16µM*	u	103%	u
O=C(Nc1cccc(C(=O)N2CCCc3ccccc32)c1)c1ccccc1	23µM*	u	15µM*	u	u	21µM*
CCn1c(=O)[nH]c(=O)c2c(N)c(C(=O)c3ccccc3OC)sc21	10%	i	1%	2%	-32%	23µM*
O=Cc1cn(-c2ccccc2)nc1-c1ccc(F)cc1	5%	i	1%	2%	-2%	i
S=c1[nH]nc(-c2ccc(Cl)cc2)n1/N=C/c1cccs1	u	i	-15%	-22%	9.2µM*	i
Fc1ccc(N2CCN(c3nc(-c4ccco4)cc(C(F)(F)F)n3)CC2)cc1	-24%	i	u	-25%	-9%	i
c1ccc(-c2ccc3c(c2)c2c4n3CCN=C4CCC2)cc1	u	u	8.2µM*	u	u	10µM*
COc1cccc(C=C(C(C)=O)C(=O)c2ccccc2)c1	16µM*	u	x	u	x	u
COC(=O)C(NC(=O)c1ccccc1C(=O)O)c1ccc2ccccc2c1 (configuration not stated)	7%	i	-24%	2%	15%	i
COc1ccc(C(C(=O)Nc2ccc3c(c2)OCCO3)n2c(=O)c(-c3ccco3)nc3ccccc32)cc1 (configuration not stated)	13µM*	u	x	u	x	u
CC1(C(=O)NS(=O)(=O)c2cccc(F)c2)CCN1C(=O)Cc1ccccc1 (configuration not stated)	19%	i	x	23%	x	i
COc1ccc(/C(C)=N/NS(=O)(=O)c2ccccc2)c(OC)c1	9%	i	-3%	7%	-2%	i
CCN(CC)S(=O)(=O)c1ccc(N2CCCC2)c(NC(=O)CN2C(=O)NC3(CCCC3)C2=O)c1	6%	i	-1%	10%	-12%	i
COC(=O)Nc1nc(-c2ccccc2)c(C(=O)c2ccccc2)s1	u	0.16µM*	0.23µM*	u	0.41µM*	u
COc1cc(C)ccc1S(=O)(=O)NC(=O)C1(C)CCN1C(=O)Cc1ccc(Cl)cc1Cl (configuration not stated)	15%	i	x	10%	x	i
